Reference: PubChem BioAssay AID1159580 (chemical genetic matrix, 2015)
“And” between values parts separate entries of the source, which are not always exact repeats. Equal values may be shown once. Among all 5,500 compounds or so, about 2,000 (36%) were called active. Roughly 18% stayed inconclusive and do not appear here. Rule as the data show it: active = normalized growth mostly below about 0.91 (no sharp cut-off); inconclusive = no clear call, values can overlap the other calls; inactive = mostly above about 0.92. Some of the results follow.

Experiment: chemical genetic growth profiling, strain panel (AID 1159580);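 also: tested at 20 µM; growth read once vehicle control cultures reached saturation at 30 °C; 1 = growth at the plate median or of vehicle wells; lower values mean less growth of the strain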
Settings: S. cerevisiae deletion strains, growth OD

Measured: normalized growth

C[C@@H]1CC[C@]2(C(=O)O)CC[C@]3(C)C(=CCC4[C@@]5(C)CC[C@H](O)C(C)(C)C5CC[C@]43C)C2[C@H]1C (stereo partly specified)
inactive: locus YAL021C, strain ccr4, stronger effect = lower value 0.995 | locus YAL026C, strain drs2, stronger effect = lower value 1.01 | locus YAL030W, strain snc1, stronger effect = lower value 0.995 | locus YBL061C, strain skt5, stronger effect = lower value 1.01 | locus YBR009C, strain hhf1, stronger effect = lower value 1.01 | locus YBR021W, strain FUR4, stronger effect = lower value 1.03 | locus YBR023C, strain chs3, stronger effect = lower value 1.01 | locus YBR171W, strain sec66, stronger effect = lower value 1 | locus YBR229C, strain ROT2, stronger effect = lower value 1.03 | locus YBR231C, strain swc5, stronger effect = lower value 1.01 | locus YBR279W, strain paf1, stronger effect = lower value 1 | locus YCL011C, strain gbp2, stronger effect = lower value 1 | locus YCL016C, strain dcc1, stronger effect = lower value 1.01 | locus YCL029C, strain bik1, stronger effect = lower value 1 | locus YCL061C, strain MRC1, stronger effect = lower value 0.997 | locus YCL069W, strain vba3, stronger effect = lower value 1.01 | locus YCR088W, strain abp1, stronger effect = lower value 0.993 | locus YDL005C, strain med2, stronger effect = lower value 0.998 | locus YDL035C, strain GPR1, stronger effect = lower value 1.04 | locus YDL040C, strain nat1, stronger effect = lower value 0.992 | locus YDL074C, strain BRE1, stronger effect = lower value 1.07 | locus YDL101C, strain DUN1, stronger effect = lower value 1.03 | locus YDL134C, strain PPH21, stronger effect = lower value 1.08 | locus YDL185W, strain tfp1, stronger effect = lower value 0.999 | locus YDL192W, strain arf1, stronger effect = lower value 1.01 | locus YDR001C, strain nth1, stronger effect = lower value 1 | locus YDR069C, strain doa4, stronger effect = lower value 1 | locus YDR101C, strain arx1, stronger effect = lower value 1.01 | locus YDR137W, strain rgp1, stronger effect = lower value 1.04 | locus YDR150W, strain NUM1, stronger effect = lower value 1.03 | locus YDR159W, strain sac3, stronger effect = lower value 1 | locus YDR162C, strain NBP2, stronger effect = lower value 1.07 | locus YDR195W, strain ref2 0.974 | locus YDR297W, strain sur2, stronger effect = lower value 1 | locus YDR318W, strain mcm21, stronger effect = lower value 0.993 | locus YDR334W, strain swr1, stronger effect = lower value 1 | locus YDR335W, strain msn5, stronger effect = lower value 0.997 | locus YDR388W, stronger effect = lower value 1 | locus YDR392W, strain spt3, stronger effect = lower value 0.911 | locus YDR502C, strain sam2, stronger effect = lower value 0.997 | locus YEL003W, strain gim4, stronger effect = lower value 0.998 | locus YEL037C, strain rad23, stronger effect = lower value 1 | locus YEL061C, strain CIN8 (second series), stronger effect = lower value 0.995 | locus YEL061C, strain CIN8, stronger effect = lower value 1.02 | locus YER015W, strain faa2, stronger effect = lower value 1.01 | locus YER016W, strain bim1, stronger effect = lower value 0.999 | locus YER110C, stronger effect = lower value 1.01 | locus YER111C, strain swi4, stronger effect = lower value 0.984 | locus YER155C, strain BEM2 (second series), stronger effect = lower value 0.992 | locus YER155C, strain BEM2, stronger effect = lower value 1.02 | locus YER167W, strain BCK2, stronger effect = lower value 1.03 | locus YFR010W, strain ubp6, stronger effect = lower value 0.983 | locus YGL078C, strain dbp3, stronger effect = lower value 0.985 | locus YGL167C, strain pmr1, stronger effect = lower value 1 | locus YGL173C, strain kem1, stronger effect = lower value 1.01 | locus YGL227W, strain vid30, stronger effect = lower value 0.994 | locus YGL240W, strain doc1, stronger effect = lower value 0.998 | locus YGL248W, strain PDE1, stronger effect = lower value 1.03 | locus YGL253W, strain hxk2, stronger effect = lower value 1.01 | locus YGR135W, strain pre9, stronger effect = lower value 0.996 | locus YGR229C, strain SMI1, stronger effect = lower value 1.06 | locus YGR252W, strain gcn5, stronger effect = lower value 1.01 | locus YHR013C, strain ard1, stronger effect = lower value 0.996 | locus YHR027C, strain rpn1, stronger effect = lower value 0.995 | locus YHR030C, strain SLT2, stronger effect = lower value 1.02 | locus YHR079C, strain IRE1 (second series), stronger effect = lower value 0.996 | locus YHR079C, strain IRE1, stronger effect = lower value 1.02 | locus YHR094C, strain hxt1, stronger effect = lower value 1.01 | locus YHR129C, strain ARP1, stronger effect = lower value 1.03 | locus YHR142W, strain chs7, stronger effect = lower value 1.03 | locus YHR200W, strain rpn10, stronger effect = lower value 0.986 | locus YIL066C, strain RNR3, stronger effect = lower value 1.07 | locus YIL073C, strain SPO22, stronger effect = lower value 0.999 | locus YIL125W, strain kgd1, stronger effect = lower value 1 | locus YIR030C, strain dcg1, stronger effect = lower value 0.997 | locus YJL092W, strain hpr5, stronger effect = lower value 0.999 | locus YJL095W, strain BCK1 (second series), stronger effect = lower value 0.988 | locus YJL095W, strain BCK1, stronger effect = lower value 1.08 and 1.01 | locus YJL115W, strain asf1, stronger effect = lower value 0.992 | locus YJL129C, strain trk1, stronger effect = lower value 1.01 | locus YJL134W, strain LCB3, stronger effect = lower value 1.02 | locus YJL154C, strain vps35, stronger effect = lower value 0.997 | locus YJL164C, strain tpk1, stronger effect = lower value 1.01 | locus YJL166W, strain qcr8, stronger effect = lower value 1 | locus YJL168C, strain set2, stronger effect = lower value 0.986 | locus YJL187C, strain SWE1 (second series), stronger effect = lower value 1.05 | locus YJL187C, strain SWE1, stronger effect = lower value 0.997 | locus YJR043C, strain POL32, stronger effect = lower value 1.06 | locus YJR066W, strain TOR1, stronger effect = lower value 1.02 | locus YKL068W, stronger effect = lower value 1.01 | locus YKL160W, strain elf1, stronger effect = lower value 1 | locus YKL190W, strain CNB1, stronger effect = lower value 1.02 | locus YKR001C, strain vps1, stronger effect = lower value 1.02 | locus YKR026C, strain gcn3, stronger effect = lower value 0.996 | locus YKR091W, strain srl3, stronger effect = lower value 0.991 | locus YLL001W, strain dnm1, stronger effect = lower value 0.989 | locus YLL026W, stronger effect = lower value 0.989 | locus YLL041C, strain sdh2, stronger effect = lower value 0.995 | locus YLR027C, strain aat2, stronger effect = lower value 1.01 | locus YLR039C, strain RIC1, stronger effect = lower value 1.14 | locus YLR058C, strain SHM2, stronger effect = lower value 1.04 | locus YLR102C, strain apc9, stronger effect = lower value 0.987 | locus YLR113W, strain HOG1, stronger effect = lower value 0.995 | locus YLR221C, strain rsa3, stronger effect = lower value 1 | locus YLR258W, strain gsy2, stronger effect = lower value 1.01 | locus YLR262C, strain YPT6 (second series), stronger effect = lower value 1.02 | locus YLR262C, strain YPT6, stronger effect = lower value 1.11 | locus YLR268W, strain sec22, stronger effect = lower value 1.01 | locus YLR320W, strain mms22, stronger effect = lower value 1.01 | locus YLR330W, strain CHS5, stronger effect = lower value 1.03 | locus YLR342W, strain FKS1 (second series), stronger effect = lower value 1.02 | locus YLR342W, strain FKS1, stronger effect = lower value 1 | locus YLR357W, strain rsc2, stronger effect = lower value 0.975 | locus YLR370C, strain arc18, stronger effect = lower value 0.998 | locus YLR371W, strain rom2, stronger effect = lower value 0.995 | locus YLR384C, strain iki3, stronger effect = lower value 0.995 | locus YLR418C, strain cdc73, stronger effect = lower value 1.02 | locus YML016C, strain PPZ1, stronger effect = lower value 1.03 | locus YML032C, strain rad52, stronger effect = lower value 0.988 | locus YML120C, strain ndi1, stronger effect = lower value 0.999 | locus YML124C, strain tub3, stronger effect = lower value 0.999 | locus YMR058W, strain fet3, stronger effect = lower value 1.01 | locus YMR078C, strain ctf18, stronger effect = lower value 0.976 | locus YMR125W, strain sto1, stronger effect = lower value 0.986 | locus YMR129W, stronger effect = lower value 0.997 | locus YMR205C, strain PFK2, stronger effect = lower value 0.991 | locus YMR223W, strain ubp8, stronger effect = lower value 0.992 | locus YMR231W, strain pep5, stronger effect = lower value 0.998 | locus YMR263W, strain SAP30, stronger effect = lower value 1.04 | locus YMR307W, strain GAS1, stronger effect = lower value 1.15 | locus YNL067W, strain RPL9B, stronger effect = lower value 1.06 | locus YNL071W, strain lat1, stronger effect = lower value 1.01 | locus YNL128W, strain TEP1, stronger effect = lower value 1.04 | locus YNL183C, strain NPR1, stronger effect = lower value 0.993 | locus YNL209W, strain ssb2, stronger effect = lower value 0.993 | locus YNL233W, strain BNI4, stronger effect = lower value 1.05 | locus YNL248C, strain rpa49, stronger effect = lower value 1.01 | locus YNL250W, strain rad50, stronger effect = lower value 0.997 | locus YNL271C, strain bni1, stronger effect = lower value 0.991 | locus YNL298W, strain CLA4, stronger effect = lower value 1.01 | locus YNL307C, strain MCK1, stronger effect = lower value 1.01 | locus YNL322C, strain KRE1 (second series), stronger effect = lower value 0.979 | locus YNL322C, strain KRE1, stronger effect = lower value 1.03 | locus YNR049C, strain mso1, stronger effect = lower value 0.993 | locus YNR052C, strain pop2, stronger effect = lower value 0.982 | locus YOL012C, strain htz1 1.17 | locus YOL147C, strain pex11, stronger effect = lower value 0.992 | locus YOR001W, strain rrp6, stronger effect = lower value 1.01 | locus YOR061W, strain CKA2, stronger effect = lower value 1.03 | locus YOR069W, strain VPS5, stronger effect = lower value 1.02 | locus YOR070C, strain gyp1, stronger effect = lower value 1.01 | locus YOR080W, strain dia2, stronger effect = lower value 0.998 | locus YOR083W, strain WHI5, stronger effect = lower value 0.99 | locus YOR106W, strain vam3, stronger effect = lower value 1.01 | locus YOR136W, strain idh2, stronger effect = lower value 0.993 | locus YOR144C, strain elg1, stronger effect = lower value 0.99 | locus YOR184W, strain ser1, stronger effect = lower value 1.03 | locus YOR231W, strain MKK1, stronger effect = lower value 1.02 | locus YOR265W, strain rbl2, stronger effect = lower value 0.999 | locus YOR270C, strain vph1, stronger effect = lower value 1 | locus YOR290C, strain snf2, stronger effect = lower value 0.995 | locus YOR316C, strain cot1, stronger effect = lower value 1.01 | locus YPL051W, strain arl3, stronger effect = lower value 1.01 | locus YPL055C, strain LGE1, stronger effect = lower value 1.1 | locus YPL078C, strain atp4, stronger effect = lower value 1 | locus YPL106C, strain sse1, stronger effect = lower value 0.984 | locus YPL240C, strain hsp82, stronger effect = lower value 1.01 | locus YPL256C, strain CLN2, stronger effect = lower value 0.993 | locus YPR119W, strain clb2, stronger effect = lower value 1 | locus YPR141C, strain kar3, stronger effect = lower value 0.998 | locus YPR163C, strain tif3, stronger effect = lower value 0.997 | locus YPR167C, strain met16, stronger effect = lower value 1.01 | strain wtn01, stronger effect = lower value 1.02
active: locus YGL086W, strain mad1, stronger effect = lower value 1.28 [resistant] | locus YKL085W, strain MDH1 (second series), stronger effect = lower value 1.33 [resistant] | locus YKL085W, strain MDH1, stronger effect = lower value 1.33 [resistant]
